Experimental data reported in the supplement of paper PMC10849652.
About 7,900 targets were measured; listed, in parts, are those with a hit and a random draw of the rest. About 0.6% of all pairs of compound and target were hits.

Experiments:
Assay in all cases: log2 fold change, soluble protein after heating vs DMSO (PISA); higher = thermal stabilisation; K562 cells, 10 uM, 30 min; active = over 0.2 and 3.5 SD of the protein, either way, in both replicates (recomputed)
[1] = compound: CC[C@@H]1C(=O)N(C)c2cnc(Nc3ccc(C(=O)NC4CCN(C)CC4)cc3OC)nc2N1C1CCCC1
How it was run: (§1)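 Aliquots of K562 cells (2×10^6 cells/mL) treated with 10 μM compound for 30 min were heated for 3 min over 48°C-58°C. After pooling and extraction in PBS with 0.5% NP-40 at 4°C, soluble protein from a 21,000xg, 90 min spin was quantified by TMTpro 16plex LC-MS/MS with channel sums equalised. Thermal stability is expressed against control samples, from duplicates, as a log2 fold change.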

volasertib = compound: CC[C@@H]1C(=O)N(C)c2cnc(Nc3ccc(C(=O)N[C@H]4CC[C@H](N5CCN(CC6CC6)CC5)CC4)cc3OC)nc2N1C(C)C [volasertib]
How it was run: as §1

[2] = compound: CC[C@H](C)N1C=C(C2=C(C=C(C=C21)C3=CN=C(C=C3)N4CCNCC4)C(=O)NCC5=C(C=C(NC5=O)C)C)C
How it was run: as §1

epoxomicin = compound: CC[C@H](C)[C@@H](C(=O)N[C@@H]([C@@H](C)O)C(=O)N[C@@H](CC(C)C)C(=O)[C@]1(CO1)C)NC(=O)[C@H]([C@@H](C)CC)N(C)C(=O)C [epoxomicin]
How it was run: as §1

[3] = compound: CCn1c(C(=O)N(C2CC2)C2CC2)cc2c3c(ncn3C)c(Nc3cc(C)n(C)n3)nc21
How it was run: as §1

[4] = compound: CCn1cc(-c2ccnc3[nH]c(-c4cccc(CN(C)C)c4)cc23)c(-c2ccc(NC(=O)N(C)C)cc2)n1
How it was run: as §1

[5] = compound: CN(C)CC(=O)Nc1ccc2[nH]c(=O)c3ccccc3c2c1
How it was run: as §1

rosiglitazone = compound: CN(CCOC1=CC=C(C=C1)C[C@H]2C(=O)NC(=O)S2)C3=CC=CC=N3 (racemic) [rosiglitazone]
How it was run: as §1

[6] = compound: CN1C2=C(C3=C1C(=O)N(N=C3)CC4=CC(=CC=C4)N)SC(=C2)S(=O)C
How it was run: as §1

[7] = compound: CN1CCC(CNc2ccc3ncc(-c4cccc(OC(F)(F)F)c4)n3n2)CC1
How it was run: as §1

saracatinib = compound: CN1CCN(CCOc2cc(OC3CCOCC3)c3c(Nc4c(Cl)ccc5c4OCO5)ncnc3c2)CC1 [saracatinib]
How it was run: as §1

sotrastaurin = compound: CN1CCN(c2nc(C3=C(c4c[nH]c5ccccc45)C(=O)NC3=O)c3ccccc3n2)CC1 [sotrastaurin]
How it was run: as §1

alvocidib = compound: CN1CC[C@H](c2c(O)cc(O)c3c(=O)cc(-c4ccccc4Cl)oc23)[C@H](O)C1 [alvocidib]
How it was run: as §1

Tubastatin A = compound: CN1CCc2c(c3ccccc3n2Cc2ccc(C(=O)NO)cc2)C1 [Tubastatin A]
How it was run: as §1

[8] = compound: CNC(=O)C1=CC=CC=C1NC2=NC(=NC=C2Cl)NC3=C(C=C(C=C3)N4CCOCC4)OC
How it was run: as §1

defactinib = compound: CNC(=O)c1ccc(Nc2ncc(C(F)(F)F)c(NCc3nccnc3N(C)S(C)(=O)=O)n2)cc1 [defactinib]
How it was run: as §1

rucaparib = compound: CNCc1ccc(-c2[nH]c3cc(F)cc4c3c2CCNC4=O)cc1 [rucaparib]
How it was run: as §1

[9] = compound: CNc1nc(-c2ccc3c(N)n[nH]c3c2)cc(N2C[C@@H](C(=O)NC3CCCCC3)CC[C@H]2C)n1
How it was run: as §1

encorafenib = compound: COC(=O)N[C@@H](C)CNc1nccc(-c2cn(C(C)C)nc2-c2cc(Cl)cc(NS(C)(=O)=O)c2F)n1 [encorafenib]
How it was run: as §1

[10] = compound: COC(=O)[C@H](CCSC)NC(=O)C1=C(C=C(C=C1)NC[C@H](CS)N)C2=CC=CC=C2
How it was run: as §1

Measured: log2 fold change

UBE2S (UniProt Q16763)
Sequence of UniProt Q16763 (Q16763 whole entry, looked up): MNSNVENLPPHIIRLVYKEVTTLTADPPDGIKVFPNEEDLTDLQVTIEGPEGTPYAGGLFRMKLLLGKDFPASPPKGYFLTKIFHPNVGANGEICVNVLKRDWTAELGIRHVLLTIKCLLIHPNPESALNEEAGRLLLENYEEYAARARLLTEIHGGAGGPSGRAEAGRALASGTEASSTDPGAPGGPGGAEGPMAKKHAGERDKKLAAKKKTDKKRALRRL
inactive: [1] -0.025 | [2] 0.005 | epoxomicin 0.195 | [3] -0.009 | [4] 0.015 | [5] 0.048 | rosiglitazone -0.004 | [6] -0.048 | [7] 0.024 | saracatinib -0.001 | sotrastaurin -0.023 | alvocidib -0.078 | Tubastatin A 0.2 | [8] -0.016 | defactinib -0.082 | rucaparib -0.051 | [9] -0.041 | encorafenib 0.022 | [10] -0.007
active: volasertib -0.214

UHRF1BP1 (UniProt Q6BDS2)
inactive: [1] 0.137 | volasertib 0.131 | [2] 0.036 | epoxomicin -0.067 | [3] -0.013 | [4] -0.105 | [5] 0.012 | rosiglitazone 0.019 | [6] -0.09 | saracatinib 0.011 | sotrastaurin 0.049 | alvocidib -0.043 | Tubastatin A 0.016 | [8] -0.013 | defactinib -0.064 | rucaparib -0.007 | [9] 0.048 | encorafenib -0.012 | [10] 0.017
active: [7] 0.211

WDR7 (UniProt Q9Y4E6)
Sequence of UniProt Q9Y4E6 (Q9Y4E6 whole entry, looked up): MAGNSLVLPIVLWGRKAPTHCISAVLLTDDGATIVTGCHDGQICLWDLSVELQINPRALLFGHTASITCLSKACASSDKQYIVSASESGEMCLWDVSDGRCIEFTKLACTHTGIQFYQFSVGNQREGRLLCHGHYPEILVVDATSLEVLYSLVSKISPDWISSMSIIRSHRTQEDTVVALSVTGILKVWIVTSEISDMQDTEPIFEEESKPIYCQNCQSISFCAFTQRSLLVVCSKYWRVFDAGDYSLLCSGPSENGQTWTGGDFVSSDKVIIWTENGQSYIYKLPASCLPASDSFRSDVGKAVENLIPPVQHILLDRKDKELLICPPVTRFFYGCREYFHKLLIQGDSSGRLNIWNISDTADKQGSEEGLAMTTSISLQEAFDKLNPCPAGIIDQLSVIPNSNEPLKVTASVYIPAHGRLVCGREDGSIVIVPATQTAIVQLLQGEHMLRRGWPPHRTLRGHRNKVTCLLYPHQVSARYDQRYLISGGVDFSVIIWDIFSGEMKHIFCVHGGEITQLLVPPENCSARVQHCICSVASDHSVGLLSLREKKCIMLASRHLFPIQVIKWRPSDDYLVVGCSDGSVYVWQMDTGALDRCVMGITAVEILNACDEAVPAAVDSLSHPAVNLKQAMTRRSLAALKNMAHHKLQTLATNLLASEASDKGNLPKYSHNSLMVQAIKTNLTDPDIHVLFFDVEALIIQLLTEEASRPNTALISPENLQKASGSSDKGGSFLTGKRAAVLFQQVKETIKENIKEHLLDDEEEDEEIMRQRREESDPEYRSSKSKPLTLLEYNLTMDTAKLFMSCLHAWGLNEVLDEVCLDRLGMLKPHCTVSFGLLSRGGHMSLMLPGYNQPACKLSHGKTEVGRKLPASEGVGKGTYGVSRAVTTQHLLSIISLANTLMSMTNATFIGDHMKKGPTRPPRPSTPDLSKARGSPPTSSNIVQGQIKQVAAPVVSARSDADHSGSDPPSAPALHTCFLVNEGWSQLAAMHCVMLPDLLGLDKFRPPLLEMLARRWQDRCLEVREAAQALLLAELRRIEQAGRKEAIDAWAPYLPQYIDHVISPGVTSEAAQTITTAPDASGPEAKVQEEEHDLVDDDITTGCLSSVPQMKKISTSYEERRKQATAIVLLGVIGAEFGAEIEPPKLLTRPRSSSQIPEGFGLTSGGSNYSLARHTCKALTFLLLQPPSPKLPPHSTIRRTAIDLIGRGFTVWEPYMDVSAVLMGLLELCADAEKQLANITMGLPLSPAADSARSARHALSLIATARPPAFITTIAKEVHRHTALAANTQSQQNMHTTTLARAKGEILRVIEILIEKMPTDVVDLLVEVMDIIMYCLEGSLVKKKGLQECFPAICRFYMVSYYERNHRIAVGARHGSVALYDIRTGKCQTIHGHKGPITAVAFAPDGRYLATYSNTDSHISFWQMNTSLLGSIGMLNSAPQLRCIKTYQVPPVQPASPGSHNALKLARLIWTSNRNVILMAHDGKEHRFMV
inactive: [1] -0.09 | [2] 0.027 | epoxomicin -0.007 | [3] -0.085 | [4] -0.007 | [5] 0.279 | rosiglitazone 0.082 | [6] 0.034 | [7] -0.199 | saracatinib 0.024 | sotrastaurin 0.041 | alvocidib 0.04 | Tubastatin A -0.047 | [8] -0.114 | defactinib -0.3 | rucaparib 0.128 | [9] -0.015 | encorafenib -0.174 | [10] -0.373
active: volasertib -0.415

VPS41 (UniProt P49754)
active: [7] -0.25
inactive: [1] -0.214 | volasertib -0.309 | [2] 0.02 | epoxomicin -0.038 | [3] -0.005 | [4] -0.106 | [5] -0.004 | rosiglitazone 0.066 | [6] 0.054 | saracatinib -0.02 | sotrastaurin -0.077 | alvocidib -0.046 | Tubastatin A 0.034 | [8] -0.055 | defactinib -0.041 | rucaparib 0.023 | [9] -0.001 | encorafenib -0.011 | [10] 0.103

TNPO1 (UniProt Q92973)
active: volasertib -0.379
inactive: [1] -0.182 | [2] 0.046 | epoxomicin -0.016 | [3] 0.021 | [4] -0.025 | [5] 0.018 | rosiglitazone 0.012 | [6] -0.019 | [7] -0.055 | saracatinib 0.034 | sotrastaurin -0.062 | alvocidib -0.141 | Tubastatin A -0.064 | [8] -0.013 | defactinib -0.123 | rucaparib -0.04 | [9] 0.009 | encorafenib 0.029 | [10] 0.006

UHRF1BP1L (UniProt A0JNW5)
Sequence of UniProt A0JNW5 (A0JNW5 whole entry, looked up): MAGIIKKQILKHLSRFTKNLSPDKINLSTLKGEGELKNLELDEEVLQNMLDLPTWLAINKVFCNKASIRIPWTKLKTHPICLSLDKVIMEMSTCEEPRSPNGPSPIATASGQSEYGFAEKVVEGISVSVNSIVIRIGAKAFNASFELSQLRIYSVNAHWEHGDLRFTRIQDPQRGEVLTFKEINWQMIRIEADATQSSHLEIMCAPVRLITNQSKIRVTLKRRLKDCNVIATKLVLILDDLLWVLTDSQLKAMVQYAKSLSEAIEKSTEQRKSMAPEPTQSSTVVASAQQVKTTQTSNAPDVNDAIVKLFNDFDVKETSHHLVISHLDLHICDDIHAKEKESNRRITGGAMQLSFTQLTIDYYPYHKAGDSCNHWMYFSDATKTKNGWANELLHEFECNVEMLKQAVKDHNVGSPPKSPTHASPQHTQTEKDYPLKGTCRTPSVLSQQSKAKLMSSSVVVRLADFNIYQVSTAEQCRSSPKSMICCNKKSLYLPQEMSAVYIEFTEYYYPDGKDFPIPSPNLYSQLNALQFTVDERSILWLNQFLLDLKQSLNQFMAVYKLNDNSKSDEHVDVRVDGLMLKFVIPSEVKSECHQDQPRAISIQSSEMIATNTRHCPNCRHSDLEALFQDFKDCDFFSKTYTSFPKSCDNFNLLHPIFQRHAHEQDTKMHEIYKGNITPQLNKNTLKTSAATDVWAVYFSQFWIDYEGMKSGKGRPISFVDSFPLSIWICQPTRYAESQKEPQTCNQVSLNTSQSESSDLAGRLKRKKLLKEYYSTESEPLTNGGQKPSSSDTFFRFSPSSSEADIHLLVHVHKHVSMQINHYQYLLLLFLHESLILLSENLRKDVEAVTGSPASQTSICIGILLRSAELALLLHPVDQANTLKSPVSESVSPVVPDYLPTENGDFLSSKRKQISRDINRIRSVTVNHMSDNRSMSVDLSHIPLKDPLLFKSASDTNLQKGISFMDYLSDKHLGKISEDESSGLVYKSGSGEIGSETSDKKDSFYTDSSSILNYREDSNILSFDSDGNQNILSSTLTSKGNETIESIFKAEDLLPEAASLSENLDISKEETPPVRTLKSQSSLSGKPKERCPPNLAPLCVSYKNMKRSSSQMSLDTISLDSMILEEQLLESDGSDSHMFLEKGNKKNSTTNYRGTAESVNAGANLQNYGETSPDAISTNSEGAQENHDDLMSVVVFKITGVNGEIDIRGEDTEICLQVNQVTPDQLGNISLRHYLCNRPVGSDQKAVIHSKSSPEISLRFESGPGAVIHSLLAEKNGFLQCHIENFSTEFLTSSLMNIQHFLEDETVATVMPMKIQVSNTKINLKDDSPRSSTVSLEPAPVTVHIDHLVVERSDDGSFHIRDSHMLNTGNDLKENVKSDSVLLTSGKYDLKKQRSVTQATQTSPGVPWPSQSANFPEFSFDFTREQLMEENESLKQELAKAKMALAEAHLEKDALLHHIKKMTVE
inactive: [1] 0.165 | volasertib 0.034 | [2] -0.009 | epoxomicin -0.022 | [3] -0.018 | [4] -0.086 | [5] 0.02 | rosiglitazone 0.028 | [6] -0.079 | [7] 0.1 | saracatinib -0.01 | sotrastaurin 0 | alvocidib -0.037 | Tubastatin A 0.031 | [8] -0.051 | defactinib -0.024 | rucaparib -0.052 | [9] 0.05 | encorafenib -0.02 | [10] -0.029

TRAPPC3 (UniProt O43617)
Sequence of UniProt O43617 (O43617 whole entry, looked up): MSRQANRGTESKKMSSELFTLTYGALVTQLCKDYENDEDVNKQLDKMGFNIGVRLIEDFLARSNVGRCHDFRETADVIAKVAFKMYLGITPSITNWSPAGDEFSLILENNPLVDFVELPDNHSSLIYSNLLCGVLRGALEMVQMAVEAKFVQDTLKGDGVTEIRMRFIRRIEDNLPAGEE
inactive: [1] -0.019 | volasertib -0.118 | [2] -0.02 | epoxomicin -0.029 | [3] 0.047 | [4] 0.04 | [5] -0.016 | rosiglitazone -0.022 | [6] -0.051 | [7] -0.059 | saracatinib 0.063 | sotrastaurin 0.001 | alvocidib -0.071 | Tubastatin A -0.026 | [8] 0 | defactinib -0.072 | rucaparib -0.056 | [9] -0.014 | encorafenib 0.015 | [10] 0.013

UBR2 (UniProt Q8IWV8)
inactive: [1] 0.046 | volasertib -0.104 | [2] -0.004 | epoxomicin 0.196 | [3] -0.026 | [4] -0.039 | [5] -0.076 | rosiglitazone 0.063 | [6] 0.114 | [7] -0.063 | saracatinib -0.065 | sotrastaurin -0.024 | alvocidib 0.132 | Tubastatin A 0.098 | [8] -0.014 | defactinib -0.052 | rucaparib -0.012 | [9] 0.145 | encorafenib 0.143 | [10] 0.085

TRAM1 (UniProt Q15629)
Sequence of UniProt Q15629 (Q15629 whole entry, looked up): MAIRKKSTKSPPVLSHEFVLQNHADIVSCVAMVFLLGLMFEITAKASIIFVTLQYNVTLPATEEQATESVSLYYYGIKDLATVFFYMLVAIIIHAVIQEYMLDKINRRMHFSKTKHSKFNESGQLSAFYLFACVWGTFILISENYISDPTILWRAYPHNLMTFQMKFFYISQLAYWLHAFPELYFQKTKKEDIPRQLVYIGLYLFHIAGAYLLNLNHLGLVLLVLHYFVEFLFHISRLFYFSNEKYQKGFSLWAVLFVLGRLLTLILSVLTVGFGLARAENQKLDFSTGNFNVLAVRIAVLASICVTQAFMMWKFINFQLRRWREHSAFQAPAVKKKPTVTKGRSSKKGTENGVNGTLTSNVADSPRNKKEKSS
active: [7] -0.759
inactive: [1] -0.216 | volasertib -0.161 | [2] 0.031 | epoxomicin 0.008 | [3] -0.004 | [4] 0.066 | [5] 0.062 | rosiglitazone 0.095 | [6] -0.001 | saracatinib -0.007 | sotrastaurin -0.025 | alvocidib -0.02 | Tubastatin A -0.052 | [8] -0.208 | defactinib -0.029 | rucaparib -0.132 | [9] 0 | encorafenib 0.179 | [10] -0.052

TMEM63B (UniProt Q5T3F8)
inactive: [1] -0.001 | volasertib 0.071 | [2] -0.019 | epoxomicin 0.039 | [3] 0.041 | [4] 0.011 | [5] -0.052 | rosiglitazone -0.052 | [6] 0.042 | [7] -0.073 | saracatinib -0.084 | sotrastaurin -0.055 | alvocidib 0.021 | Tubastatin A -0.015 | [8] 0.019 | defactinib 0.015 | rucaparib -0.004 | [9] -0.068 | encorafenib 0.023 | [10] 0

TMEM173 (UniProt Q86WV6)
inactive: [1] 0.219 | volasertib 0.156 | [2] 0.086 | epoxomicin 0.026 | [3] 0.021 | [4] -0.017 | [5] 0.032 | rosiglitazone 0.044 | [6] -0.049 | saracatinib -0.002 | sotrastaurin -0.023 | alvocidib -0.07 | Tubastatin A 0.03 | [8] 0.014 | defactinib -0.055 | rucaparib -0.078 | [9] 0.034 | encorafenib 0.062 | [10] -0.005
active: [7] 0.293

WDR4 (UniProt P57081)
Sequence of UniProt P57081 (P57081 whole entry, looked up): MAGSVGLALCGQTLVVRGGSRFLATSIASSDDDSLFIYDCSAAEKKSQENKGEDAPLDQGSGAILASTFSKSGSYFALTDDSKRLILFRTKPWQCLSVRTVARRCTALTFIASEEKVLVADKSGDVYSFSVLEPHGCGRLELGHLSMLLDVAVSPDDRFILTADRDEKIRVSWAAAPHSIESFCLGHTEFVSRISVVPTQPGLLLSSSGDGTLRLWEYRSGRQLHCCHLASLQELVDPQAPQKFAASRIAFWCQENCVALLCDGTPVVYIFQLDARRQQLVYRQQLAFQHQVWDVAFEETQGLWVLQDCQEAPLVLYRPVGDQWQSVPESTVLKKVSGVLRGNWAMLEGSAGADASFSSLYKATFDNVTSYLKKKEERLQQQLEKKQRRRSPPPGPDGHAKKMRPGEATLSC
inactive: [1] -0.031 | volasertib -0.072 | [2] 0.025 | epoxomicin 0.074 | [3] -0.03 | [4] -0.06 | [5] 0.022 | rosiglitazone 0.177 | [6] -0.08 | [7] -0.114 | saracatinib 0.008 | sotrastaurin 0.071 | alvocidib -0.068 | Tubastatin A 0.018 | [8] -0.022 | defactinib -0.027 | rucaparib -0.079 | [9] 0.024 | encorafenib 0.041 | [10] -0.033

WASHC2C, A0A096LPC5
inactive: [1] 0.034 | volasertib -0.111 | [2] -0.03 | epoxomicin -0.016 | [3] 0.063 | [4] -0.132 | [5] 0.012 | rosiglitazone 0.067 | [6] 0.142 | saracatinib -0.116 | sotrastaurin -0.09 | alvocidib 0.071 | Tubastatin A -0.02 | [8] -0.019 | defactinib -0.121 | rucaparib 0.114 | [9] -0.02 | encorafenib 0.035 | [10] 0.052
active: [7] -0.507

WDR47 (UniProt O94967)
inactive: [1] 0.011 | volasertib -0.112 | [2] -0.02 | epoxomicin -0.037 | [3] -0.047 | [4] -0.055 | [5] -0.012 | rosiglitazone -0.003 | [6] 0.029 | [7] 0.234 | saracatinib -0.019 | sotrastaurin -0.008 | alvocidib -0.002 | Tubastatin A 0.039 | [8] 0.035 | defactinib 0.052 | rucaparib -0.071 | [9] -0.041 | encorafenib 0.045 | [10] -0.087

TRIM28 (UniProt Q13263)
Sequence of UniProt Q13263 (Q13263 whole entry, looked up): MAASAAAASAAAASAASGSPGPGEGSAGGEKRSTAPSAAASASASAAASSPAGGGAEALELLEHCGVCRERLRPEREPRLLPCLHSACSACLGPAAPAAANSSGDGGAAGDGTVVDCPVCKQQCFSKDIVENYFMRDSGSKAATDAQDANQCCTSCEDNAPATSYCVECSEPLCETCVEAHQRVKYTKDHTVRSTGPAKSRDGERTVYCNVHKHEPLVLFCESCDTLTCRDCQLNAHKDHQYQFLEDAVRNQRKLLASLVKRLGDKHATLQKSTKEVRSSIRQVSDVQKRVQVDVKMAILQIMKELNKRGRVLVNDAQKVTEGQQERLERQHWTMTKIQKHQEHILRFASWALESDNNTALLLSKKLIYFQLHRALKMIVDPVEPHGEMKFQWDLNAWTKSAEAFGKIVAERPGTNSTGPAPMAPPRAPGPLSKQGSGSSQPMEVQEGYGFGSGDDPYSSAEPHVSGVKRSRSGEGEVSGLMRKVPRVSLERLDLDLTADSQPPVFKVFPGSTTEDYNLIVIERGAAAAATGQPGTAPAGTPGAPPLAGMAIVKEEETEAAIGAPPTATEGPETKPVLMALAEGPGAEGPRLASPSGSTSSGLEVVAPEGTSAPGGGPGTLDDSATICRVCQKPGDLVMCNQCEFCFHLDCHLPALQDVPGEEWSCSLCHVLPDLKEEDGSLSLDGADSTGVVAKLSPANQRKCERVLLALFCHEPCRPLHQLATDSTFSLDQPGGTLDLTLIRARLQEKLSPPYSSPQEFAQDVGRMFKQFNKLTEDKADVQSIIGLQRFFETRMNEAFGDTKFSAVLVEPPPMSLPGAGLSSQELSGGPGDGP
active: volasertib -0.222
inactive: [1] -0.097 | [2] 0.052 | epoxomicin 0.077 | [3] -0.004 | [4] 0 | [5] 0.047 | rosiglitazone 0.029 | [6] -0.033 | [7] -0.033 | saracatinib 0.008 | sotrastaurin -0.064 | alvocidib -0.128 | Tubastatin A 0.048 | [8] 0.054 | defactinib -0.121 | rucaparib -0.075 | [9] -0.019 | encorafenib 0.047 | [10] -0.032

USP3 (UniProt Q9Y6I4)
active: [7] -0.379
inactive: [1] -0.173 | volasertib -0.325 | [2] 0.04 | epoxomicin -0.083 | [3] -0.051 | [4] -0.037 | [5] 0.063 | rosiglitazone 0.094 | [6] -0.077 | saracatinib 0.16 | sotrastaurin 0.074 | alvocidib -0.288 | Tubastatin A -0.181 | [8] -0.118 | defactinib -0.205 | rucaparib 0.042 | [9] 0.155 | encorafenib -0.008 | [10] -0.092
